Compounds with a hit are over-represented: about 2.3% of the library has one in this group of screens.
C diff growth = C. difficile growth inhibition. Clostridium difficile clinical isolate growth, OD600, 24 h; active compounds read low. growth activity, negative = inhibition, % at 16 µg/mL (by protocol). 0.25% of 86,000 active. AID 1259249;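 active = mean growth activity at or below -80% and every replicate also at or below -80%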;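 note: 0% = DMSO wells and -100% = levofloxacin 16 µg/mL wells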
Pf Dd2 inh = blocks growth of Plasmodium falciparum Dd2 parasites | AID 1159554 | 2.3% of 94,000 active | activity change, % at 10 µM | P. falciparum Dd2 growth, SYBR Green, 72 h; active compounds read low; in the data active = activity change below about -80%
* = called active by the depositor; . = no result shown.

SMILES | C diff growth | Pf Dd2 inh
COc1ccc(CN2C[C@H](C)[C@@H](OC)CN(C)C(=O)c3cc(NC(=O)c4nc5ccccc5s4)ccc3OC[C@@H]2C)cc1 | . | -85*
COc1ccc2c3c(n(C)c2c1)[C@@H](CO)NCC31CCN(Cc2ccccc2F)CC1 | 9 | -78
C[C@@H]1CN([C@@H](C)CO)C(=O)c2cc(C#C[C@@H](C)O)cnc2O[C@@H]1CN(C)Cc1cccc(F)c1 | 2 | -27
CCCN(C)C[C@@H]1Oc2ncc(C#Cc3ccc(OC)cc3)cc2C(=O)N([C@H](C)CO)C[C@@H]1C | 15 | -81*
COc1ccc(CN(C)C[C@H]2Oc3c(NC(=O)c4ccc(-c5nccs5)cc4)cccc3C(=O)N([C@@H](C)CO)C[C@H]2C)cc1 | 1 | -82*
CN1C(=O)c2cc(NC(=O)C3CC3)ccc2OC[C@H]2O[C@H](CC(=O)NCC3CCCCC3)CC[C@H]21 | -2 | -1
C[C@H](CO)N1C[C@H](C)[C@H](CN(C)S(=O)(=O)c2cccs2)Oc2c(NS(=O)(=O)c3ccccc3)cccc2C1=O | -5 | -19
C[C@@H]1CN([C@@H](C)CO)S(=O)(=O)c2ccc(/C=C/c3ccccc3)cc2O[C@H]1CN(C)Cc1cncnc1 | -7 | -89*
C[C@@H]1CN([C@@H](C)CO)C(=O)c2cc(NC(=O)Cc3ccccc3)ccc2O[C@@H](C)CCCCO[C@H]1CN(C)C(=O)Nc1ccccc1 | 8 | -18
COc1cccc(NC(=O)N(C)C[C@@H]2Oc3cc(C#Cc4ccccc4)ccc3S(=O)(=O)N([C@@H](C)CO)C[C@H]2C)c1 | 79 | -68
Cc1ccc(S(=O)(=O)N(C)C[C@@H]2OCCCC[C@H](C)Oc3ccc(NC(=O)c4ccccc4)cc3C(=O)N([C@@H](C)CO)C[C@H]2C)cc1 | . | -84*
C[C@@H]1CN([C@H](C)CO)C(=O)Cc2cc(NC(=O)CCCCCC(=O)Nc3ccccc3N)ccc2O[C@H]1CN(C)Cc1ccccc1 | -12 | -53
C[C@H](CO)N1C[C@H](C)[C@H](CN(C)Cc2ccc(Oc3ccccc3)cc2)Oc2ccc(NC(=O)Nc3ccc(F)cc3)cc2CC1=O | 37 | -8
O=C(NCC[C@@H]1CC[C@H](NC(=O)C2CC2)[C@H](CO)O1)Nc1ccc(C(F)(F)F)cc1 | -95* | -4
COc1ccc(S(=O)(=O)N2CC[C@@H]3[C@@H](CO)Nc4ccc(-c5ccc(C#N)cc5)cc4[C@@H]32)cc1 | 6 | -81*
CCCNC(=O)C[C@H]1CC[C@@H]2[C@@H](COc3ccc(NC(=O)c4ccc5c(c4)OCO5)cc3C(=O)N2C)O1 | -2 | -3
O=C(C[C@H]1CC[C@@H]2[C@H](COC[C@@H](O)CN2C(=O)Nc2ccc(Cl)c(Cl)c2)O1)NC1CCC1 | 48 | .
COc1ccc(CN(C)C[C@@H]2OCc3cn(nn3)CCCC(=O)N([C@H](C)CO)C[C@H]2C)cc1 | 3 | -81*
COCC(=O)N1CC2(C1)CN(Cc1ccccn1)[C@@H](CO)c1[nH]c3cc(OC)ccc3c12 | 3 | -82*
Cc1ccc(S(=O)(=O)N(C)C[C@H]2OCCCC[C@H](C)Oc3ccc(NC(=O)Nc4ccccc4)cc3C(=O)N([C@@H](C)CO)C[C@H]2C)cc1 | 9 | -91*
COc1ccc(NC(=O)Nc2ccc3c(c2)C(=O)N([C@@H](C)CO)C[C@@H](C)[C@@H](CN(C)S(=O)(=O)c2ccc(OC)cc2)OCCCC[C@@H](C)O3)cc1 | -6 | -73
COc1cccc(-c2cnc3c(c2)C(=O)N([C@@H](C)CO)C[C@@H](C)[C@H](CN(C)CC2CCCC2)O3)c1 | . | -34
CCO[C@H]1OC(C(=O)N2CCOCC2)=C[C@@H](C2CCCCC2)[C@@H]1CCCO | -7 | .
C[C@@H]1CCCCO[C@@H](CN(C)CC2CC2)[C@@H](C)CN([C@H](C)CO)C(=O)c2cc(NC(=O)CCCCCC(=O)Nc3ccccc3N)ccc2O1 | -2 | -78
N#C[C@H]1[C@H](c2ccc(C#Cc3ccccc3F)cc2)[C@@H](CO)N1C(=O)C1CCCCC1 | -6 | -51
C[C@H](CO)N1C[C@H](C)[C@H](CN(C)S(=O)(=O)c2ccc(F)cc2)Oc2ccc(NC(=O)Nc3ccccc3)cc2C1=O | 0 | 10
COc1ccc(CN(C)C[C@H]2OCc3cn(nn3)CCCC(=O)N([C@H](C)CO)C[C@@H]2C)cc1 | 2 | 22
C[C@H]1CN([C@@H](C)CO)C(=O)c2cccc(NC(=O)NC3CCCCC3)c2O[C@H]1CN(C)S(=O)(=O)c1ccc(F)cc1 | -4 | 9
COc1ccc2c3c(n(C)c2c1)[C@@H](CO)N(Cc1ccccc1)CC31CCN(CC2CC2)CC1 | 7 | -78
COc1cccc(C#Cc2cnc3c(c2)C(=O)N([C@@H](C)CO)C[C@@H](C)[C@H](CN(C)C(=O)C2CCOCC2)O3)c1 | 3 | -55

Screening results (PubChem BioAssay)
